Data on five compounds can be found in PubChem BioAssay (EPA / NIEHS).

Assay [1] is described as follows: ATG_TAL_CIS: Attagene CIS-FACTORIAL HepG2 Assay for human TAL Basal Promoter (AID 2282966; active = hit-call score of the fitted dose curve at least 0.9, where 1 is the maximum; inactive = score below 0.9;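 also: background control endpoint measuring basal TAL promoter reporter mRNA not a specific factor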). The settings on record: HepG2 Attagene cis-factorial TAL promoter reporter; actives raise or lower the signal. The method, boiled down:
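Endogenous transcription-factor activity is sensed in HepG2 cells through transfected cis-promoter reporter constructs. After 24 h dosing, reporter transcripts are quantified by RT-PCR and capillary electrophoresis. Gain or loss of signal is fitted relative to DMSO.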

Assay [2] in a line: ATG_TGFb_CIS: Attagene CIS-FACTORIAL HepG2 Assay for human Transforming Growth Factor (TGF) (AID 2282967; active = hit-call score of the fitted dose curve at least 0.9, where 1 is the maximum; inactive = score below 0.9). The settings on record: HepG2 Attagene CIS TGFb reporter, mRNA transcription; actives raise or lower the signal. The method, boiled down: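 Transient MRTU transfection of HepG2 (FuGene 6). Dose 24 h. TriZol RNA, oligo(dT) RT, PCR, 6-FAM primer extension, HpaI cut, CE. Bidirectional fit, DMSO = baseline.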

Assay [3] is described as follows: ATG_VDRE_CIS: Attagene CIS-FACTORIAL HepG2 Assay for human Vitamin D Receptor Element (VDRE) (AID 2282968; active = hit-call score of the fitted dose curve at least 0.9, where 1 is the maximum; inactive = score below 0.9). Conditions: HepG2 VDRE cis-reporter transcription, actives raise or lower the signal. The essentials: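 Compounds were applied for 24 h to HepG2 cells transfected with promoter-regulated reporter units. Total RNA was reverse-transcribed, and reporter amplicons were fluorescently labelled and sized by capillary electrophoresis.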

Assay [4] has as its target Nuclear receptor subfamily 1 group I member 3 (Homo sapiens) (UniProt Q14994). As to the kind of experiment: ATG_CAR_TRANS: Attagene TRANS-FACTORIAL HepG2 Assay for human Constitutive Androstane Receptor (CAR) (AID 2282969).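 Also: activators raise reporter mRNA above DMSO so AC50 marks induction.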 The settings on record: HepG2 Attagene TRANS-FACTORIAL CAR reporter. The essentials:
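Transiently transfected HepG2, multiplex TRANS reporters (CAR-Gal4 chimera driving GAL4-UAS reporter). 24 h dosing. Readout: reporter transcript by RT-PCR + capillary electrophoresis, fluorescence intensity; positive direction vs DMSO.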

The target in assay [5] is Estrogen receptor (Homo sapiens) (UniProt P03372). As to the kind of experiment: ATG_ERa_TRANS: Attagene TRANS-FACTORIAL HepG2 Assay for human Estrogen Receptor alpha (ERa) (AID 2282970). The settings on record: HepG2 Attagene TRANS ERa GAL4 reporter, mRNA. The method, boiled down: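 Transfected HepG2 cells carrying GAL4-UAS-driven reporter units were dosed for 24 hours. Total RNA was reverse-transcribed, reporter sequences PCR-amplified, FAM-labelled, HpaI-digested and resolved by capillary electrophoresis. Increases over DMSO control defined activity.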
Sequence of Estrogen receptor (Homo sapiens) (P03372 whole entry, looked up, the tested form may be a part): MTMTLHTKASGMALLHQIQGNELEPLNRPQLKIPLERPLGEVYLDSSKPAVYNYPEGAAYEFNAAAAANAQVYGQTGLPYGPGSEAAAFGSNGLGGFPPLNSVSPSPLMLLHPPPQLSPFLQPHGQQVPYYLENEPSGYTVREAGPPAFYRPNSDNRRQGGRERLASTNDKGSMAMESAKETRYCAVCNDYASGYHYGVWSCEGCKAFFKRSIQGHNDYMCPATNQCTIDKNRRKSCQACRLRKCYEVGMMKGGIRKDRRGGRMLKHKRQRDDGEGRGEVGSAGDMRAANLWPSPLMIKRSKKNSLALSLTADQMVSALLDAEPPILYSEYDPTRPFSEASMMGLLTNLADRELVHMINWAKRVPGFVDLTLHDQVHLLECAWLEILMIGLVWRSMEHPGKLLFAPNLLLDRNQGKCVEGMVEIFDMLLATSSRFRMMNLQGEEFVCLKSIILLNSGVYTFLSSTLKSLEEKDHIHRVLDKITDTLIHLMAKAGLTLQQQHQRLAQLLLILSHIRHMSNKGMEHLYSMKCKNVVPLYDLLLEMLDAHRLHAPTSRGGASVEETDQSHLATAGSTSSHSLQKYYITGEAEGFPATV

The target in assay [6] is X-box-binding protein 1 (Homo sapiens) (UniProt P17861). As to the kind of experiment: ATG_Xbp1_CIS: Attagene CIS-FACTORIAL HepG2 Assay for human X-box Binding Protein 1 (XBP1) (AID 2282972; active = hit-call score of the fitted dose curve at least 0.9, where 1 is the maximum; inactive = score below 0.9). Conditions: HepG2 XBP1 cis-element reporter, Attagene multiplex; actives raise or lower the signal. The essentials:
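Human hepatoma HepG2, cis-element reporter system, 24 h treatment; mRNA quantified by RT-PCR/CE fluorescence; fit relative to DMSO.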

Assay [7] is described as follows: ATG_M_19_TRANS: Attagene TRANS-FACTORIAL HepG2 Assay for M19 Transcription Factor (Internal Marker) (AID 2282974). Conditions: HepG2 Attagene TRANS-FACTORIAL M19 internal marker reporter. The method, boiled down:
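Transfected HepG2 (GAL4-UAS MRTUs), 24 h compound, TriZol RNA, DNase-treated RT, reporter PCR, FAM label, HpaI digest, CE fluorescence; gain vs DMSO.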

The nature of assay [8]: ATG_M_32_TRANS: Attagene TRANS-FACTORIAL HepG2 Assay for M32 Transcription Factor (Internal Marker) (AID 2282984).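 Also: transcript level of a background control reporter unit measured by RT-PCR and capillary electrophoresis.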 Conditions: HepG2 Attagene TRANS M32 internal marker reporter. The method, boiled down: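 Internal-marker readout from a multiplexed transcription reporter panel. HepG2 cells were transfected with GAL4-UAS reporter units, treated 24 hours, and reporter transcript levels determined by fluorescence after RT-PCR and capillary separation.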

Assay [9] has as its target Transcriptional activator Myb (Homo sapiens) (UniProt P10242). In words: ATG_Myb_CIS: Attagene CIS-FACTORIAL HepG2 Assay for human Myeloblastosis (Myb) Proto-Oncogene Transcription Factor (AID 2282986; active = hit-call score of the fitted dose curve at least 0.9, where 1 is the maximum; inactive = score below 0.9). Conditions: HepG2 Attagene CIS-FACTORIAL Myb reporter transcription; actives raise or lower the signal. The method, boiled down:
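After 24 h of compound dosing, total RNA from transfected HepG2 cells is reverse-transcribed and the reporter sequences amplified, labeled and separated by capillary electrophoresis. Values come from bidirectional fitting against DMSO.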

The target in assay [10] is Nuclear respiratory factor 1 (Homo sapiens) (UniProt Q16656). In words: ATG_NRF1_CIS: Attagene CIS-FACTORIAL HepG2 Assay for human Nuclear Respiratory Factor 1 (NRF1) Orphan Gene (AID 2282987; active = hit-call score of the fitted dose curve at least 0.9, where 1 is the maximum; inactive = score below 0.9). Conditions: HepG2 NRF1 cis-element reporter, Attagene multiplex; actives raise or lower the signal. The method, boiled down: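 Measured: fluorescent reporter-specific RT-PCR products from transfected HepG2 cells, separated by capillary electrophoresis. Exposure lasted 24 h. Analysis used bidirectional curve fitting with DMSO as negative control.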
Sequence of Nuclear respiratory factor 1 (Homo sapiens) (Q16656 whole entry, looked up): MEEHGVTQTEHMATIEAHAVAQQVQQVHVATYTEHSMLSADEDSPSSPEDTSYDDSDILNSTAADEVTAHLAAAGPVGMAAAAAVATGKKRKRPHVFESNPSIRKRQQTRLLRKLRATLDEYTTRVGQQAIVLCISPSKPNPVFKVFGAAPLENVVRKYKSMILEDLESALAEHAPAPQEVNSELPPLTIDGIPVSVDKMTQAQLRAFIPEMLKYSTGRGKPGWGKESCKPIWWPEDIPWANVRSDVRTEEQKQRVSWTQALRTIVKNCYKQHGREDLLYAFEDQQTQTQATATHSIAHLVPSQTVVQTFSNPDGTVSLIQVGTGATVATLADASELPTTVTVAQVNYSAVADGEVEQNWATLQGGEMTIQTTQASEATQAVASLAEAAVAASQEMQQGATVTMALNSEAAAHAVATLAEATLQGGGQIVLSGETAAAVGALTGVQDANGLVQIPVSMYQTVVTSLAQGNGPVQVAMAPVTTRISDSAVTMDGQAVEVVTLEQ

The target of assay [11] is Glucocorticoid receptor (Homo sapiens) (UniProt P04150). As to the kind of experiment: ATG_GR_TRANS: Attagene TRANS-FACTORIAL HepG2 Assay for human Glucocorticoid Receptor (GR) (AID 2282978).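 Also: activators score as hits since higher reporter transcript over DMSO is fitted.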 The settings on record: HepG2 Attagene TRANS GR reporter, mRNA transcription. The essentials:
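After 24 h incubation with test chemical, transfected HepG2 cells were lysed for RNA; reporter cDNA was amplified, FAM-labelled, HpaI-digested and sized on a capillary analyser. Signal gain relative to DMSO was scored.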

Assay [12] deals with Nuclear receptor subfamily 4 group A member 2 (Homo sapiens) (UniProt P43354). As to the kind of experiment: ATG_NURR1_TRANS: Attagene TRANS-FACTORIAL HepG2 Assay for human Nuclear Receptor Related Protein 1 (NURR1) (AID 2282985). The settings on record: HepG2 Attagene TRANS reporter, mRNA readout. The essentials: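 Endpoint: reporter mRNA increase relative to DMSO. HepG2 cells transfected with reporter units, treated 24 h; RNA processed by RT-PCR, labelling, HpaI digestion and capillary electrophoresis.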
Sequence of Nuclear receptor subfamily 4 group A member 2 (Homo sapiens) (P43354 whole entry, looked up): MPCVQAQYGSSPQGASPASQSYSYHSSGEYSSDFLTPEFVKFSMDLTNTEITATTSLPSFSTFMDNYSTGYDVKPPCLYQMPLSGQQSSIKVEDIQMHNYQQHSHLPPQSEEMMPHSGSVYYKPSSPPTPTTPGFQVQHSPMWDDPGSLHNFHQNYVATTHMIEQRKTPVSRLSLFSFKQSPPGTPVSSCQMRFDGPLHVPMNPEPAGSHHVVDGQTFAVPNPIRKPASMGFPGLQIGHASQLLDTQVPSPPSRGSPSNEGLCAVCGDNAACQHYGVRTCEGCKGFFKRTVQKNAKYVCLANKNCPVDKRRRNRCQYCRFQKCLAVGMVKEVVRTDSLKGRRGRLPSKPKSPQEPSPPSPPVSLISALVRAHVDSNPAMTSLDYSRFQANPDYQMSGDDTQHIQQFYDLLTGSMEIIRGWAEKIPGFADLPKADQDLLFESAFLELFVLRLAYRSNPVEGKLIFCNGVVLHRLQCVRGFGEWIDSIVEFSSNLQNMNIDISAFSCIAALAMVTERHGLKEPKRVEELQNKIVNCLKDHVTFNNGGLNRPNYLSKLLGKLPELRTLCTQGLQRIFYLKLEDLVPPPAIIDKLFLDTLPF

Assay [13] is described as follows: ATG_GAL4_TRANS: Attagene TRANS-FACTORIAL HepG2 Assay for GAL4 (Internal Marker) (AID 2282976). Conditions: HepG2 Attagene TRANS GAL4 internal marker reporter. The method, boiled down:
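Fluorescence from capillary electrophoresis of labelled RT-PCR products quantifies reporter mRNA induction after 24 h dosing of HepG2 cells carrying transfected GAL4-UAS reporter transcription units. Vehicle DMSO serves as baseline.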

Assay [14] deals with Bile acid receptor (Homo sapiens) (UniProt Q96RI1). In words: ATG_FXR_TRANS: Attagene TRANS-FACTORIAL HepG2 Assay for Farnesoid X Receptor (FXR) (AID 2282979).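 Also: hits raise reporter mRNA above DMSO so AC50 marks FXR activation.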 Conditions: HepG2 Attagene TRANS FXR-GAL4 reporter transcription. The essentials:
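Chimeric FXR-GAL4 activity in transiently transfected human HepG2 liver cells is scored as induction of reporter mRNA after 24 h of dosing. Detection uses RT-PCR with fluorescent labelling and capillary electrophoresis, with DMSO serving as baseline.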

The target in assay [15] is Oxysterols receptor LXR-alpha (Homo sapiens) (UniProt Q13133). As to the kind of experiment: ATG_LXRa_TRANS: Attagene TRANS-FACTORIAL HepG2 Assay for human Liver X Receptor alpha (LXRa) (AID 2282980). The settings on record: HepG2 Attagene TRANS reporter, LXRa transactivation. The method, boiled down:
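Transient HepG2 transfectants, 24 h dosing, RT-PCR/CE mRNA reporter quantitation; gain-of-signal vs DMSO.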

In assay [16] the target is Oxysterols receptor LXR-beta (Homo sapiens) (UniProt P55055). As to the kind of experiment: ATG_LXRb_TRANS: Attagene TRANS-FACTORIAL HepG2 Assay for human Liver X Receptor beta (LXRb) (AID 2282981). Conditions: HepG2 Attagene TRANS GAL4-LXRb reporter, mRNA. The essentials:
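Multiplexed reporter assay, HepG2, 24 h dosing. Fluorescence of labelled RT-PCR products after capillary electrophoresis gives transcript level; positive fitting direction relative to DMSO.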

The target in assay [17] is Hepatocyte nuclear factor 4-alpha (Homo sapiens) (UniProt P41235). In words: ATG_HNF4a_TRANS: Attagene TRANS-FACTORIAL HepG2 Assay for human Hepatocyte Nuclear Factor 4 alpha (HNF4a) (AID 2282982). The settings on record: HepG2 HNF4a transactivation reporter, mRNA readout. The method, boiled down:
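Endpoint reflects transcriptional activation of a GAL4-UAS reporter by an HNF4a-GAL4 chimera in transfected HepG2 cells, 24 h post-dosing. Fluorescence from RT-PCR products separated by capillary electrophoresis; DMSO baseline.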

Assay [18] can be described thus: ATG_M_06_TRANS: Attagene TRANS-FACTORIAL HepG2 Assay for M06 Transcription Factor (Internal Marker) (AID 2282983). Conditions: HepG2 Attagene TRANS M06 internal marker reporter. The method, boiled down:
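Human liver HepG2 cells bearing transiently transfected chimeric NR-GAL4 reporter units were treated with chemicals for 24 h. Total RNA was reverse-transcribed, reporter sequences amplified and labelled, then quantified by capillary electrophoresis. Activity was fitted upward relative to DMSO.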

The target of assay [19] is Steroid hormone receptor ERR1 (Homo sapiens) (UniProt P11474). As to the kind of experiment: ATG_ERRa_TRANS: Attagene TRANS-FACTORIAL HepG2 Assay for human Estrogen-Related Receptor alpha (ERRa) (AID 2282971). Conditions: HepG2 Attagene TRANS reporter, ERRa transactivation. The essentials:
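HepG2 cells were transiently transfected with multiple GAL4-UAS reporter units, then dosed with compound for 24 h. Total RNA was reverse-transcribed, reporter cDNA PCR-amplified and fluorescently labelled, and fragments resolved by capillary electrophoresis; induction was compared with DMSO.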

Inconclusive results are not listed. Active and inactive are the calls of the source. The calls were made as follows, unless noted: active = hit-call score of the fitted dose curve at least 0.9, where 1 is the maximum; inconclusive = response in the unintended direction; inactive = score below 0.9.

Sequence of Oxysterols receptor LXR-beta (Homo sapiens) (P55055 whole entry, looked up, the tested form may be a part): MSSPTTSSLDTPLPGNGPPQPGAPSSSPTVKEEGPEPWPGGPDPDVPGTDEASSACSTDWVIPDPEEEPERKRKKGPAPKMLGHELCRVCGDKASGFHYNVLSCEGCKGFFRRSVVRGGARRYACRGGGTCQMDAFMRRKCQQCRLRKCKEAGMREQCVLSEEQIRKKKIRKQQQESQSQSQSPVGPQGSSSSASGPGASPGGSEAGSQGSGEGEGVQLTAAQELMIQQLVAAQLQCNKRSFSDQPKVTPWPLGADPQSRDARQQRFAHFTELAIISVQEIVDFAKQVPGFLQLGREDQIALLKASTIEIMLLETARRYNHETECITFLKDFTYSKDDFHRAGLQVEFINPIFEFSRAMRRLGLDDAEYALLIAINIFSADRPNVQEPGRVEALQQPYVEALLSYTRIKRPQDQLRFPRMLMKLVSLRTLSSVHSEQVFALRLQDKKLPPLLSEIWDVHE
Sequence of Transcriptional activator Myb (Homo sapiens) (P10242 whole entry, looked up): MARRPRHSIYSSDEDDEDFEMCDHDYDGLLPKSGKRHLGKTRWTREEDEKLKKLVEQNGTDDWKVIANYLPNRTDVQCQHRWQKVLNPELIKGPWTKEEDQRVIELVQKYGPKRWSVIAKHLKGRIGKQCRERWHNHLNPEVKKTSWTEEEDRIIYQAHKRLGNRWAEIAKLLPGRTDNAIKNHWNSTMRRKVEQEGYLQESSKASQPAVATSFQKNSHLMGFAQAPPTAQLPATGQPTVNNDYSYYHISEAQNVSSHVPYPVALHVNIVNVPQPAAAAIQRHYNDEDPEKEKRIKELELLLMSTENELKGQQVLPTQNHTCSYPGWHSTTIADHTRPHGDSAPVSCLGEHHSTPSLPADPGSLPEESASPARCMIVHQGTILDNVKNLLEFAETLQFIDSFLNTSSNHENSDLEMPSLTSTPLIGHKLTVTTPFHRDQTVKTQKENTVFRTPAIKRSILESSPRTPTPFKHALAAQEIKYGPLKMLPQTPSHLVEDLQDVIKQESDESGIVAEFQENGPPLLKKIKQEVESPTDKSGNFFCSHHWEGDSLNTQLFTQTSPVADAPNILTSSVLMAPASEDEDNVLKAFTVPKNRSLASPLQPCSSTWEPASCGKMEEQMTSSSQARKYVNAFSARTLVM
Sequence of X-box-binding protein 1 (Homo sapiens) (P17861 whole entry, looked up): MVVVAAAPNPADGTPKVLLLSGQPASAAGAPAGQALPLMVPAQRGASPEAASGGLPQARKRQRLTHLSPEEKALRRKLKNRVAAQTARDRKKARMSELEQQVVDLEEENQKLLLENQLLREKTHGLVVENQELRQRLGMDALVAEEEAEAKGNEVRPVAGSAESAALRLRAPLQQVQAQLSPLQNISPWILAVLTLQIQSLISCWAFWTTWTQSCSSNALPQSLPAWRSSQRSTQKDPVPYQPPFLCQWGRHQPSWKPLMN
Sequence of Nuclear receptor subfamily 1 group I member 3 (Homo sapiens) (Q14994 whole entry, looked up, the tested form may be a part): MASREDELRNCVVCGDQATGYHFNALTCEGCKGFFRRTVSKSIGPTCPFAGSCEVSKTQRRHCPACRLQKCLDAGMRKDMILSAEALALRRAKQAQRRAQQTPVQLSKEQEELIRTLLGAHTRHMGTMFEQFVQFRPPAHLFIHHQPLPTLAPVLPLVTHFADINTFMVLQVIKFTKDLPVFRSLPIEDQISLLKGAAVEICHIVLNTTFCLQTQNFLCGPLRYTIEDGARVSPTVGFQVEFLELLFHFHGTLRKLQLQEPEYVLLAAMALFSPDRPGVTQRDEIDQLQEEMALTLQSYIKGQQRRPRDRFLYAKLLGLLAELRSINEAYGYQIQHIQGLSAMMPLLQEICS
Sequence of Glucocorticoid receptor (Homo sapiens) (P04150 whole entry, looked up): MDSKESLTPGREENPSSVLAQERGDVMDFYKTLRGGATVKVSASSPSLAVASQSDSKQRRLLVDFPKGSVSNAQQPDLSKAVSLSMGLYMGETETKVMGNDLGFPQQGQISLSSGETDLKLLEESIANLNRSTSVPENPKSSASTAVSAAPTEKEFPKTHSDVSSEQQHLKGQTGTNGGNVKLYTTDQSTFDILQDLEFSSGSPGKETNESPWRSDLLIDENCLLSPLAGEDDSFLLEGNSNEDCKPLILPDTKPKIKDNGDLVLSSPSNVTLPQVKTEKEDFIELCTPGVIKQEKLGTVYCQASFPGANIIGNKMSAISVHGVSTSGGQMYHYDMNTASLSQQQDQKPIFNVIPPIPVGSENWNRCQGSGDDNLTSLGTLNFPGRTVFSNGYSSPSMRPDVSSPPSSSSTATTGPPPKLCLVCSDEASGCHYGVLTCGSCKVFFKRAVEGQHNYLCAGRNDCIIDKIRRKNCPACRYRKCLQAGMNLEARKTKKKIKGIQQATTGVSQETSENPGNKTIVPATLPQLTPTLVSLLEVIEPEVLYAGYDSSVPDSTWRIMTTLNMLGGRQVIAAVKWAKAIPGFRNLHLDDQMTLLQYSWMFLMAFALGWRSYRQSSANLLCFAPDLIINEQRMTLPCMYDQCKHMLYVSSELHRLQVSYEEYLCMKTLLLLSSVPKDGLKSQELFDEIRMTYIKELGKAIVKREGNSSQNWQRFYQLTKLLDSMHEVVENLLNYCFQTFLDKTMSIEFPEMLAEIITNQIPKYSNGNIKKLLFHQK
Sequence of Steroid hormone receptor ERR1 (Homo sapiens) (P11474 whole entry, looked up, the tested form may be a part): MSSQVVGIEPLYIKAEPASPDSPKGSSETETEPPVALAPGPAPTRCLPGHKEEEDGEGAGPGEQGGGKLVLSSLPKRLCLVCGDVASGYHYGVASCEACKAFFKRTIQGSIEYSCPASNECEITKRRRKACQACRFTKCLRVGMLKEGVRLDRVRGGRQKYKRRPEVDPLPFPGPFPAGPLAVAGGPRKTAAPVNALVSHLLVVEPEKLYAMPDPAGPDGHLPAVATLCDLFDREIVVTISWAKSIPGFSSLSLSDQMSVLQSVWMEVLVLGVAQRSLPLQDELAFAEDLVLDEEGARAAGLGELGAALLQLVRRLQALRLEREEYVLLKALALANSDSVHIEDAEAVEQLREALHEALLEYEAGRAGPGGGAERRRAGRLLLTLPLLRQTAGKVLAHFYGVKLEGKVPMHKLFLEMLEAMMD

For the compound `NCCCN1CCN(CCCN)CC1`, the outcome in [1], in assay [2], in [3], in [4], in assay [5] and in assay [6] was inactive. Further, the compound was classed as inactive in [7], in assay [8], in assay [9] and in [10].

The AC50 is the concentration at which the activity in the assay is half-maximal. Regarding `CCCCC(CC)COC(=O)c1ccccc1` (stereo unspecified), the outcome in assay [1], in assay [2], in assay [3], in assay [4], in assay [6] and in assay [7] was inactive. The compound was called inactive in assay [11], in assay [8], in assay [12], in [9] and in assay [10]. Also, the half-maximal activity concentration (AC50) in assay [5] was 34.6 µM (active).

`C(=CC=Nc1ccccc1)C=CNc1ccccc1`: the compound was classed as inactive in assay [1], in [2], in assay [3], in assay [4], in assay [5] and in [6]. The compound was classed as inactive in [7], in assay [13], in assay [14], in assay [15], in [16] and in assay [17]. Also, the outcome in assay [18], in assay [8], in [9] and in [10] was inactive.

Turning to `ON(Cc1ccccc1)Cc1ccccc1`, the outcome in [1], in assay [2], in [3], in [4], in assay [5] and in assay [6] was inactive. Besides, the result in [7], in assay [16], in [8], in [9] and in [10] was inactive.

Turning to `CC(C)(C)C(=O)CCc1ccc(Cl)cc1`, the compound was classed as inactive in assay [1], in assay [2], in assay [4], in assay [19], in assay [16] and in [18]. For the same compound, the result in [8], in assay [12], in assay [9] and in [10] was inactive. Besides, the AC50 is 41.2 µM (active) in assay [3] and 17.7 µM (active) in [5].
